From PubChem BioAssay
PTK2B oligo ant = antagonists of human Pyk2 oligomerization; Q14289; Q293 cells, Pyk2 FERM NanoBiT luminescence; hits give low values; z-score (the deposit names both 25 µM and 10 µM); 0.83% of 99,000 active;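 active = Z-score of -3 or lower, scaled per plate to the spread of control and sample wells; inactive = z-score above -3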;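 also: negative z-score means lost luminescence so less FERM oligomerization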
CYP2C9 act = increases human cytochrome P450 2C9 activity | P11712 | recombinant CYP2C9, luciferin-H conversion, luminescence; hits give high values; factor 1 = untreated enzyme, 0 = blocked | activation factor at 5 µM | 1.4% of 96,000 active;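 active = activation factor of 2 or more for CYP2C9 at a 5 µM dose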;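 also: 0 = sulfaphenazole-blocked wells and 1 = vehicle-only wells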
CYP2C19 act = cytochrome P450 2C19 (human) activation. 96,000 tested, under 10 active. activation factor at 5 µM. P33261. recombinant CYP2C19, luciferin-H EGE luminescence; hits give high values; 0 = fully inhibited enzyme, 1 = untreated enzyme;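 active = activation factor of at least 2 at 5 µM in the primary screen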;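 also: 0 = wells with 2.5 mM tranylcypromine and 1 = vehicle-only wells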
Target sequence (P33261 whole entry, looked up): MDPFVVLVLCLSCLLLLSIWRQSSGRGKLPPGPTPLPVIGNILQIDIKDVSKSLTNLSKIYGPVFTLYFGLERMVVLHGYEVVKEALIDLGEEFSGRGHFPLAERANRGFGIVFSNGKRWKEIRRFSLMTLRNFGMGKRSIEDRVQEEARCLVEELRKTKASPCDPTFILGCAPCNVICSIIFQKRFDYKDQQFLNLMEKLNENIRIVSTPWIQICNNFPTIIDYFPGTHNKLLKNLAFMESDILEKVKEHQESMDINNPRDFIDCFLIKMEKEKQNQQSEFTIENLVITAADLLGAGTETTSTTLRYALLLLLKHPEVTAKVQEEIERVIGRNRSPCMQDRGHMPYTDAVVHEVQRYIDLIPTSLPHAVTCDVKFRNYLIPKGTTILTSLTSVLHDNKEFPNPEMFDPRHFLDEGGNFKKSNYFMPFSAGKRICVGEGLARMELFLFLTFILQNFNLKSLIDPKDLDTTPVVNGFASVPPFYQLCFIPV
CYP2C19 inhib = blocks human cytochrome P450 2C19; P33261; 21% of 96,000 active; CYP2C19 Supersomes, luciferin-H EGE luminescence, 30 min; inhibition, % at 5 µM;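 active = CYP2C19 inhibition above a set limit at 5 µM in the primary screen, cut at about 50% in these data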;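 also: plate controls were negative control wells for no effect and 2.5 mM tranylcypromine positive control for full effect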
CYP2C9 inhib = human CYP2C9 inhibition. P11712. CYP2C9 Supersomes, luciferin-H conversion, luminescence. inhibition, % at 5 µM. 20% of 96,000 active;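 active = blocking of liver enzyme CYP2C9 beyond about 50% at 5 µM, limit read from the data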
Starred values were filed as active, the others as inactive. This is a sample that favours compounds with a hit; in the whole collection about 28% have one here.

Cc1n[nH]c(C)c1S(=O)(=O)N1CCc2ccccc21 was read as PTK2B oligo ant -0.22, CYP2C9 act 1, CYP2C19 act 0.4, CYP2C19 inhib 61.4* and CYP2C9 inhib 0.6.
O=C(Nc1ccc(Cl)cc1C(=O)NCc1cccnc1)c1ccco1 was read as PTK2B oligo ant 0.2, CYP2C9 act 0.4, CYP2C19 act 0.8, CYP2C19 inhib 22.7 and CYP2C9 inhib 57.6*.
Screening COc1ccc(C(C)NC(=O)C2CCCO2)cc1OC (stereo not drawn) returned PTK2B oligo ant 0.09, CYP2C9 act 1, CYP2C19 act 0.9, CYP2C19 inhib 5.0 and CYP2C9 inhib -3.2.
For Cc1cc(C)nc(SCc2nnc(SCC(=O)Nc3nccs3)n2Cc2ccco2)n1 the results were PTK2B oligo ant -1.18, CYP2C9 act 0.4, CYP2C19 act 0.8, CYP2C19 inhib 15.0 and CYP2C9 inhib 62.6*.
Screening Cn1c(=O)c2c(nc(-c3ccccc3)n2C)n(Cc2ccccc2)c1=O returned PTK2B oligo ant 0.17.
`COc1ccc2nc(NCc3ccccc3)[nH]c2c1` gave PTK2B oligo ant 0.85, CYP2C9 act 0.8, CYP2C19 act 0.2, CYP2C19 inhib 78.2* and CYP2C9 inhib 21.9.
For CN1CC(=O)NC1=NC(=O)C12CC3CC(CC(C3)C1)C2 the results were PTK2B oligo ant 0.56, CYP2C9 act 0.9, CYP2C19 act 0.9, CYP2C19 inhib 10.8 and CYP2C9 inhib 10.1.
Cc1c2c(nc3c(C(=O)NC4CCCCC4C)cnn13)CCCC2 (stereo not drawn) was read as CYP2C9 act 1.2, CYP2C19 act 0.9, CYP2C19 inhib 7.8 and CYP2C9 inhib -15.1.
Screening Cc1c(C(=O)NCCSCc2c(Cl)cccc2Cl)cccc1[N+](=O)[O-] returned PTK2B oligo ant 0.09, CYP2C9 act 1.1, CYP2C19 act 0.9, CYP2C19 inhib 13.3 and CYP2C9 inhib -6.8.
Screening CC1(C)Cc2cccc(OCC(=O)N3CCN(S(=O)(=O)c4ccccc4)CC3)c2O1 returned PTK2B oligo ant -0.6, CYP2C9 act 1.2, CYP2C19 act 0.7, CYP2C19 inhib 30.9 and CYP2C9 inhib -17.7.
`CCOC(=O)N1CCC(n2c(SCC(=O)Nc3nccs3)nc3ccsc3c2=O)CC1` gave PTK2B oligo ant 0.85, CYP2C9 act 0.4, CYP2C19 act 0.7, CYP2C19 inhib 26.5 and CYP2C9 inhib 61.4*.
O=C(CN1CCN(C(=O)c2cccc(F)c2)CC1)NC1CCCCC1 was read as CYP2C9 act 1.1, CYP2C19 act 1, CYP2C19 inhib 0.6 and CYP2C9 inhib -11.6.
`CCOC(=O)C1=C(C)NC2=C(C(=O)CCC2)C1c1cccs1` (stereo not drawn) gave PTK2B oligo ant -1.91, CYP2C9 act 0.4, CYP2C19 act 0.3, CYP2C19 inhib 73.7* and CYP2C9 inhib 64.5*.
Screening O=C(Nc1cccc(NC(=O)c2ccc(-c3ccc(Br)cc3)o2)c1)c1ccccc1 returned PTK2B oligo ant -0.28, CYP2C9 act 1.1, CYP2C19 act 1.2, CYP2C19 inhib -17.6 and CYP2C9 inhib -7.6.
For COc1ccc(S(=O)(=O)N2CCN(S(=O)(=O)c3ccc4c(c3)OCCO4)CC2)cc1C the results were PTK2B oligo ant -1.24, CYP2C9 act 0.1, CYP2C19 act 0, CYP2C19 inhib 98.9* and CYP2C9 inhib 86.7*.
Cc1ccc(-c2cc(C(=O)N/N=C\c3cnn(C)c3C)c3ccccc3n2)cc1C was read as PTK2B oligo ant -0.97, CYP2C9 act 0, CYP2C19 act 0.1, CYP2C19 inhib 87.4* and CYP2C9 inhib 98.8*.
CCOC(=O)COn1c(=O)c(-c2cccs2)[n+]([O-])c2ccccc21 was read as PTK2B oligo ant -0.56, CYP2C9 act 0.7, CYP2C19 act 0.7, CYP2C19 inhib 25.4 and CYP2C9 inhib 27.6.
Screening COCCCNC(=O)C(F)(F)C(F)(F)C(=O)NCCCOC returned PTK2B oligo ant -0.66, CYP2C9 act 1, CYP2C19 act 1, CYP2C19 inhib 0.1 and CYP2C9 inhib -4.1.
Screening COc1ccc2cc(CN(CCc3ccccc3)Cc3nnnn3CC3CCCO3)c(=O)[nH]c2c1 (stereo not drawn) returned PTK2B oligo ant -0.48, CYP2C9 act 0.4, CYP2C19 act 0.6, CYP2C19 inhib 44.4 and CYP2C9 inhib 63.3*.
Screening O=C(CN1CCN(C(=O)c2ccccc2F)CC1)Nc1ccc(Br)cc1 returned PTK2B oligo ant 0.75, CYP2C9 act 2.7*, CYP2C19 act 0.7, CYP2C19 inhib 27.3 and CYP2C9 inhib -169.5.
O=C(CCS(=O)(=O)c1ccc(Br)cc1)Nc1ccc2c(c1)OCO2 was read as PTK2B oligo ant 0.68.
For COc1ccccc1N(CC(=O)Nc1ccc(S(=O)(=O)N2CCCCC2)cc1)S(C)(=O)=O the results were PTK2B oligo ant -0.33.
O=C(CSc1nnc(-c2ccncc2)n1Cc1ccccc1)NCCc1ccccc1 was read as PTK2B oligo ant -0.58, CYP2C9 act 0.4, CYP2C19 act 0.3, CYP2C19 inhib 71.2* and CYP2C9 inhib 62.6*.
Screening O=C1Nc2ccc(S(=O)(=O)NCc3ccccn3)c3cccc1c23 returned PTK2B oligo ant 1.11, CYP2C9 act 0.9, CYP2C19 act 0.7, CYP2C19 inhib 34.3 and CYP2C9 inhib 11.1.
CC1=C(C(=O)OCc2ccccc2)C(c2cccnc2)c2c(n(C)c(=O)n(C)c2=O)N1 (stereo not drawn) was read as PTK2B oligo ant -0.03, CYP2C9 act 0.4, CYP2C19 act 0.1, CYP2C19 inhib 93.6* and CYP2C9 inhib 59.6*.
COC(=O)c1cc(-c2cccc(OC)c2)n[nH]1 was read as PTK2B oligo ant -0.64, CYP2C9 act 1, CYP2C19 act 0.3, CYP2C19 inhib 69.5* and CYP2C9 inhib 3.7.
CCCCCCOC(=O)CCn1[nH]c(=O)c2ccccc2c1=O was read as PTK2B oligo ant -0.87, CYP2C9 act 0.5, CYP2C19 act 0.4, CYP2C19 inhib 56.2* and CYP2C9 inhib 54.5*.
COc1ccccc1N1CCN(C(=O)c2cc(-c3ccc(C)cc3)on2)CC1 was read as PTK2B oligo ant -2.42, CYP2C9 act 0.6, CYP2C19 act 0.8, CYP2C19 inhib 18.7 and CYP2C9 inhib 40.9.
`CCOc1cccc(/C(O)=C2/C(=O)C(=O)N(Cc3cccnc3)C2c2ccco2)c1` (stereo not drawn) gave PTK2B oligo ant 0.89, CYP2C9 act 0.3, CYP2C19 act 0.9, CYP2C19 inhib 5.6 and CYP2C9 inhib 65.3*.
Cc1cc(C)n2nc3nc(N4CCCCC4)nc(-c4ccco4)c3c2n1 was read as PTK2B oligo ant 0.4, CYP2C9 act 1, CYP2C19 act 0.9, CYP2C19 inhib 10.6 and CYP2C9 inhib 3.1.
For CCOC(=O)n1c(=O)oc2ccccc21 the results were PTK2B oligo ant -0.52, CYP2C9 act 1, CYP2C19 act 1, CYP2C19 inhib 1.5 and CYP2C9 inhib 3.8.
Screening Cc1cc(NC(=O)c2cnn3c(C(F)F)cc(C4CC4)nc23)no1 returned PTK2B oligo ant -0.63, CYP2C9 act 1.1, CYP2C19 act 1.1, CYP2C19 inhib -10.9 and CYP2C9 inhib -10.4.
